HT1080 IDH1KD tx = HT-1080 IDH1 knockdown cell toxicity (counter line); HT-1080 IDH1 knockdown viability, ATP luminescence, 48 h; Potency, µM (series often up to 46.1 µM), actives largely listed as cytotoxic; 360,000 compounds, 2% hits
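IDH1KD HT-1080 cells, 750/well, RPMI + 5% FBS; compound pinned after 2 h settling; 48 h, 37 °C; CellTiter-Glo luminescence; % activity normalised to DMSO and no-cell wells; curves fitted, classed by r2 and efficacy.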
HepG2 tox = HepG2 cytotoxicity, counter-screen for TGF-b inhibitors; 410,000 compounds, 0.76% hits; HepG2 CAGA-GFP viability, ATP luminescence, 18 h; Potency, µM (top dose mostly 46.1 µM), usual class: cytotoxic
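CellTiter-Glo luminescence gave cytotoxicity after 18 hours at 37 degrees C. The cells were HepG2 CAGA-GFP in 1% FBS DMEM, stimulated with 500 pg/mL TGF-beta after compound addition. %Activity was normalised to no-cell wells (complete cell-killing) and DMSO (no toxicity), and curves were fitted and classified.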
HT1080NT lethal = kills 2HG-producing HT-1080-NT fibrosarcoma cells | HT-1080-NT fibrosarcoma viability, CellTiter-Glo ATP luminescence, 48 h | Potency, µM (doses to about 46.1 µM), hits mostly cytotoxic | 360,000 compounds, 1.6% hits;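 also: NT is the 2HG producing partner of a matched IDH1 knockdown line; nearly all actives have a fitted effect of over 55% in size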
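A 48-hour cytotoxicity screen used HT-1080-NT cells plated 2 hours before compound delivery. ATP-based CellTiter-Glo luminescence measured viability, normalized to DMSO and no-cell controls.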
ATXN2 expr inh = ATXN2 expression inhibition. HEK-293 ATXN2-luciferase reporter, luminescence, 24 h. Potency, µM (highest dose often 57 µM), usual class: inhibitors. 360,000 compounds, 0.72% hits; also: nearly all actives have a fitted effect of over 55% in size
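qHTS (up to 57 uM final) was run with 24 h compound exposure of reporter cells at 37 °C. Each well was multiplexed: SteadyGlo luminescence measured ATXN2-luciferase expression after a fluorogenic Gly-Phe-AFC viability readout (25 uM final).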
S2 tox = reduces viability in counter-screen for ATXN expression inhibitors. S2 cells (HEK-293 line with an ATXN2-luciferase reporter) viability, CellTiter-Fluor protease fluorescence, 24 h. Potency, µM (top dose mostly 56.7 µM), hits mostly cytotoxic. 400,000 compounds, 0.49% hits. AID 651635; also: nearly all actives have a fitted effect of over 40% in size
TGFb inhibitor = blocks TGF-b signaling; 410,000 compounds, 1.2% hits; HepG2 CAGA-GFP TGF-b/SMAD3 reporter, GFP fluorescence, 18 h; TGF-beta stimulated, 500 pg/mL final; Potency, µM (top dose mostly 46.1 µM), actives largely listed as inhibitors; also: nearly all actives have a fitted effect of over 65% in size
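Smad-responsive CAGA-GFP expression was quantified in HEPG2 cells exposed to compounds and 500 pg/mL final TGF-beta for 18 h at 37 degrees C; unstimulated wells defined full inhibition.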
Of the large screens only hits and unclear results are named; the others gave an inactive call. Hits are enriched below; roughly 3.8% of the tested compounds scored in any of these assays. Calls follow the shape of the dose curve; as a rule, active = well fitted curve in the direction sought with a large enough effect; inconclusive = small, poorly fitted or top-dose-only effect, or another doubt; inactive = no such curve, though single readings can be large; an effect the other way counts as inactive or inconclusive.

CCOC(=O)c1ccc(N2C(=O)c3n[nH]c(-c4ccco4)c3C2c2ccc(OC)cc2OC)cc1 (stereo not drawn)	ATXN2 expr inh inconclusive, S2 tox inconclusive, TGFb inhibitor 16µM (no result: HT1080 IDH1KD tx, HT1080NT lethal)
C[N+]1(CCCOC(=O)C2(c3ccccc3)CCCC2)CCOCC1	HepG2 tox 11.2µM, TGFb inhibitor inconclusive
CC[C@]12c3[nH]c4cc(-c5ccco5)ccc4c3CCN1C(=O)[C@@H](CC(=O)NCCc1ccccn1)C[C@@H]2C(=O)N1CCN(C(=O)C2CC2)CC1	TGFb inhibitor inconclusive
CC(=O)Oc1c(S(=O)(=O)c2ccccc2)c(C)nn1C(C)(C)C	S2 tox inconclusive
CCN(CC)CCCNC(=O)c1ccc2c(c1)sc1nc(-c3ccc(C)cc3)cn12	HepG2 tox 6.31µM (no result: HT1080 IDH1KD tx, HT1080NT lethal, ATXN2 expr inh, S2 tox)
CC(C)(C)c1ccc(C(=O)Nc2onc3c2CCCC3)cc1	S2 tox inconclusive (no result: HT1080 IDH1KD tx, HT1080NT lethal)
O=C(NCCCN1CCOCC1)c1cc(-c2cccs2)on1	HT1080 IDH1KD tx 11µM, HT1080NT lethal inconclusive
O=C(Nc1ccc(OC(F)F)cc1)c1ccccn1	none
COCCn1c(C)cc(O)c(C(c2ccc(F)cc2)N2CCN(c3ccccc3)CC2)c1=O (stereo not drawn)	none (no result: HT1080 IDH1KD tx, HT1080NT lethal, ATXN2 expr inh, S2 tox)
Oc1ccc(-c2nc3ccc4ccccc4c3c3c2CCC3)cc1O	HT1080 IDH1KD tx inconclusive, HepG2 tox 25.1µM, HT1080NT lethal inconclusive
COc1ccc(C(=O)C2CCN(C(=S)NCCc3ccc(OC)c(OC)c3)CC2)cc1	ATXN2 expr inh inconclusive, S2 tox inconclusive, TGFb inhibitor inconclusive
COC(=O)c1ccccc1NC(=O)Cn1c(-c2nonc2N)nc2ccccc21	HT1080 IDH1KD tx 0.316µM, HT1080NT lethal 0.708µM, S2 tox inconclusive
CS(=O)(=O)c1ncc(Cl)c(C(=O)Nc2ccc(OC(F)F)cc2)n1	HT1080 IDH1KD tx 13µM, HT1080NT lethal inconclusive, ATXN2 expr inh inconclusive, S2 tox inconclusive, TGFb inhibitor inconclusive
Cc1cnc(NC(=O)CN2CCN(c3ccccn3)CC2)s1	ATXN2 expr inh 8.9µM, S2 tox inconclusive, TGFb inhibitor inconclusive
Cc1ccc(S(=O)(=O)Nc2ccc(Br)cc2C(NCC(=O)O)c2ccccc2)cc1 (stereo not drawn)	TGFb inhibitor inconclusive
O=C(CCc1nc2ccccc2c(=O)[nH]1)NCc1cccc(Cl)c1	HT1080 IDH1KD tx inconclusive, HT1080NT lethal 20.6µM
COc1ccc(N2CCN(CC(=O)Nc3ncc(C)s3)CC2)cc1	S2 tox inconclusive (no result: ATXN2 expr inh)
Cc1c(C(=O)NCC2(N3CCOCC3)CCCCC2)cnn1-c1nccc(-c2ccccc2F)n1	none (no result: HT1080 IDH1KD tx, HepG2 tox, HT1080NT lethal, ATXN2 expr inh, TGFb inhibitor)
Cc1oc(-c2ccccc2NC(=O)c2ccccn2)nc1CNC(=O)c1ccc(Oc2ccccc2)o1	none (no result: HT1080 IDH1KD tx, HepG2 tox, HT1080NT lethal, ATXN2 expr inh, TGFb inhibitor)
Cc1cc[n+](CC(=O)c2ccc3c(c2)OCCO3)cc1	none
CCn1c(-c2cccc(OC)c2)nc2cc(NC(C)=O)cc(C(=O)N(C)CC3COCCO3)c21 (stereo not drawn)	none (no result: HT1080 IDH1KD tx, HepG2 tox, HT1080NT lethal, ATXN2 expr inh, TGFb inhibitor)
Cc1nn(C(C)(C)C)c(OC(=O)c2cccs2)c1S(=O)(=O)c1ccccc1	HT1080 IDH1KD tx inconclusive, HT1080NT lethal 20.6µM, TGFb inhibitor inconclusive
Cc1ccc(CN(C(=O)COc2cccc([N+](=O)[O-])c2)c2ccccn2)cc1	none (no result: HT1080 IDH1KD tx, HT1080NT lethal)
COc1ccc(CCNC(=O)CSc2nc3scc(-c4ccccc4)c3c(=O)[nH]2)cc1	TGFb inhibitor 13µM
CC(C)(C)c1ccc(NC(=O)COC(=O)c2ccc(NS(=O)(=O)c3ccc(F)c(F)c3)cc2)cc1	TGFb inhibitor 14.1µM
Cc1nc(SCC(=O)N2CCN(c3ccccc3)CC2)n[nH]1	none
Cc1cc(OCC(=O)Nc2ccc(Br)cc2)cc2c1C(=O)CC(C)(C)O2	ATXN2 expr inh 12.6µM, TGFb inhibitor inconclusive
CC(=O)Nc1nonc1-c1nc2ccccc2n1Cc1ccccc1	HT1080 IDH1KD tx 11.6µM, HT1080NT lethal 16.4µM
CCOC(=O)N1CCN(Cc2nc3cc(NC(=O)c4ccc(F)cc4)ccc3n2C(C)C)CC1	none (no result: HT1080 IDH1KD tx, HT1080NT lethal, ATXN2 expr inh, S2 tox)
Cn1ncc2c(Nc3ccc(Br)cc3)nc(Nc3ccc(Br)cc3)nc21	HT1080 IDH1KD tx 18.4µM, HT1080NT lethal inconclusive, TGFb inhibitor 11.2µM
CN(C)CCNC(=O)/C(=C/c1ccc(-c2ccc(Cl)cc2Cl)o1)NC(=O)c1ccccc1	HT1080 IDH1KD tx 21µM, HT1080NT lethal inconclusive, S2 tox inconclusive, TGFb inhibitor inconclusive
CCOc1ccc(CNC(=O)c2cc3cc(S(=O)(=O)N4CCCCC4)ccc3n2C)cc1	none (no result: HT1080 IDH1KD tx, HT1080NT lethal, ATXN2 expr inh, S2 tox)
CCOc1ccc2c(c1)C(C)=CC(C)(C)N2S(=O)(=O)c1ccc(NC(C)=O)cc1	HT1080 IDH1KD tx 1.8µM, HT1080NT lethal 3.7µM, TGFb inhibitor inconclusive (no result: ATXN2 expr inh)
Cc1ccc(C)c(-c2ccc(=O)n(C(C)C(=O)Nc3ccccc3C(F)(F)F)n2)c1 (stereo not drawn)	S2 tox inconclusive (no result: HT1080 IDH1KD tx, HT1080NT lethal)
Cc1[nH]nc(-c2cccnc2)c1N=NN(C)C	HT1080 IDH1KD tx 21µM, HepG2 tox 14µM, HT1080NT lethal 21µM, TGFb inhibitor inconclusive (no result: S2 tox)
COC(=O)C1C(C(=O)OC)C1(c1ccccc1)c1ccccc1 (stereo not drawn)	none
